The values below come from PubChem BioAssay (EPA / NIEHS).

A short description of assay [1]: BSK_3C_VCAM1: BioMAP Diversity Plus: 3C Assay for Vascular cell adhesion molecule 1 (VCAM1) Biomarker Activity (AID 2282999; active = hit-call score of the fitted dose curve at least 0.9, where 1 is the maximum; inactive = score below 0.9). As to conditions: BioMAP 3C HUVEC, VCAM1 ELISA, cytokine-stimulated; actives raise or lower the signal. Summed up:
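Human umbilical vein endothelial cells (3C system), biomarker read by ELISA 24 h after dosing; bidirectional fit against DMSO baseline. Cytotoxicity tracked by SRB total-protein staining in parallel cultures at biomarker time.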

Assay [2] is described as follows: BSK_4H_Eotaxin3: BioMAP Diversity Plus: 4H Assay for Eotaxin 3 Biomarker Activity (AID 2283000; active = hit-call score of the fitted dose curve at least 0.9, where 1 is the maximum; inactive = score below 0.9;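 as to outcome: CCL26 protein level quantified by ELISA in parallel with SRB cytotoxicity check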). The note with it: primary human endothelial cells (HUVEC); actives raise or lower the signal. Summed up:
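Endothelial primary cells (human umbilical vein) exposed to compound for 24 h. ELISA detection of Eotaxin-3.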

Assay [3] deals with human Peroxisome Proliferator-activated Receptor alpha (PPARa), PPARA (gene 5465) (UniProt Q07869). As to the kind of experiment: ATG_PPARa_TRANS: Attagene TRANS-FACTORIAL HepG2 Assay for human Peroxisome Proliferator-activated Receptor alpha (PPARa) (AID 2283001). Summed up: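 Measures transcriptional activity of an exogenous chimeric PPARa-Gal4 protein in transiently transfected HepG2 cells after 24 h dosing. Reporter mRNA quantified via RT-PCR and capillary electrophoresis; DMSO served as negative control.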
human Peroxisome Proliferator-activated Receptor alpha (PPARa), PPARA (gene 5465), sequence (Q07869 whole entry, looked up, the tested form may be a part): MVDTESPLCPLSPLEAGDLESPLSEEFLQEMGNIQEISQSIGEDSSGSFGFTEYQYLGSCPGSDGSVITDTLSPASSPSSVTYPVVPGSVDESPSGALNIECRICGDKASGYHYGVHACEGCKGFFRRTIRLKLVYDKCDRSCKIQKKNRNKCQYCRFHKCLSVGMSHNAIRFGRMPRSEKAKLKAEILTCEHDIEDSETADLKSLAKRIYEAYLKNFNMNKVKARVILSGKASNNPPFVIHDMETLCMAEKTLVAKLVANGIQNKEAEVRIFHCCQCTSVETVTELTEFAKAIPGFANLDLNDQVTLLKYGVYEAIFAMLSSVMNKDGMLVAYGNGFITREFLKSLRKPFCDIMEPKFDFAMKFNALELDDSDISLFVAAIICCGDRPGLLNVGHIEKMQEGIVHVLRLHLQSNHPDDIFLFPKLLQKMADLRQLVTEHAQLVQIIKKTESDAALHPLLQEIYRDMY

Assay [4] concerns the target human Peroxisome Proliferator-activated Receptor delta (PPARd), PPARD (gene 5467) (UniProt Q03181). As to the kind of experiment: ATG_PPARd_TRANS: Attagene TRANS-FACTORIAL HepG2 Assay for human Peroxisome Proliferator-activated Receptor delta (PPARd) (AID 2283002). Summed up:
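Fluorescence from capillary electrophoresis of labelled RT-PCR reporter fragments gives the signal; DMSO sets baseline. Cells: HepG2 transiently carrying GAL4-UAS reporter units plus chimeric nuclear receptor-Gal4 proteins, exposed to chemicals for 24 h.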

Read-out in assay [5]: Intercellular Adhesion Molecule 1 (ICAM1), ICAM1 (gene 3383)
As to the kind of experiment: BSK_3C_ICAM1: BioMAP Diversity Plus: 3C Assay for Intercellular Adhesion Molecule 1 (ICAM1) Biomarker Activity (AID 2283003; active = hit-call score of the fitted dose curve at least 0.9, where 1 is the maximum; inactive = score below 0.9). As to conditions: primary human endothelial cells (HUVEC); actives raise or lower the signal. Summed up:
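Human vascular endothelial primary cells, 3C conditions, 24 h treatment. ICAM-1 by ELISA.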

Assay [6] can be described thus: BSK_3C_Proliferation: Cell Proliferation Assessment in the BioMAP Diversity Plus: 3C Assay (AID 2283006; active = hit-call score of the fitted dose curve at least 0.9, where 1 is the maximum; inactive = score below 0.9;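 as to AC50: potency may reflect either rise or fall in cell number versus DMSO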). The note with it: primary human endothelial cells (HUVEC). Summed up: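 Proliferation of human vascular endothelial primary cells after 48 h dosing, quantified as SRB-stained protein at 560 nm relative to DMSO.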
In assay [7] the target is Peroxisome proliferator-activated receptor gamma (Homo sapiens) (UniProt P37231). Kind of assay: ATG_PPARg_TRANS: Attagene TRANS-FACTORIAL HepG2 Assay for human Peroxisome Proliferator-activated Receptor-gamma (PPARg) (AID 2283007). Summed up:
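A TRANS-format multiplexed reporter assay measures activity of an exogenous chimeric NR-Gal4 protein in HepG2 cells. After 24 h of chemical exposure, reporter transcripts are amplified, fluorescently labelled and sized by capillary electrophoresis, with gain of signal scored against DMSO.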

Assay [8] concerns the target Nuclear receptor subfamily 1 group I member 2 (Homo sapiens) (UniProt O75469). As to the kind of experiment: ATG_PXR_TRANS: Attagene TRANS-FACTORIAL HepG2 Assay for human Pregnane X Receptor (PXR) (AID 2283008). Summed up:
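Read-out is fluorescence of labelled reporter cDNA fragments separated by capillary electrophoresis after RT-PCR and HpaI digestion. Source: HepG2 cells carrying PXR-GAL4/UAS reporter constructs, treated 24 h; activity fitted upward relative to DMSO.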

For assay [9], the target named is human RAR-related Orphan Receptor gamma (RORg), RORC (gene 6097) (UniProt P51449). Kind of assay: ATG_RORg_TRANS: Attagene TRANS-FACTORIAL HepG2 Assay for human RAR-related Orphan Receptor gamma (RORg) (AID 2283011). Summed up: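 Activity is scored as increase in GAL4-UAS reporter mRNA over DMSO, detected by fluorescent RT-PCR and capillary electrophoresis in HepG2 cells transiently expressing a RORg-Gal4 chimera, 24 h after dosing.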
human RAR-related Orphan Receptor gamma (RORg), RORC (gene 6097), sequence (P51449 whole entry, looked up, the tested form may be a part): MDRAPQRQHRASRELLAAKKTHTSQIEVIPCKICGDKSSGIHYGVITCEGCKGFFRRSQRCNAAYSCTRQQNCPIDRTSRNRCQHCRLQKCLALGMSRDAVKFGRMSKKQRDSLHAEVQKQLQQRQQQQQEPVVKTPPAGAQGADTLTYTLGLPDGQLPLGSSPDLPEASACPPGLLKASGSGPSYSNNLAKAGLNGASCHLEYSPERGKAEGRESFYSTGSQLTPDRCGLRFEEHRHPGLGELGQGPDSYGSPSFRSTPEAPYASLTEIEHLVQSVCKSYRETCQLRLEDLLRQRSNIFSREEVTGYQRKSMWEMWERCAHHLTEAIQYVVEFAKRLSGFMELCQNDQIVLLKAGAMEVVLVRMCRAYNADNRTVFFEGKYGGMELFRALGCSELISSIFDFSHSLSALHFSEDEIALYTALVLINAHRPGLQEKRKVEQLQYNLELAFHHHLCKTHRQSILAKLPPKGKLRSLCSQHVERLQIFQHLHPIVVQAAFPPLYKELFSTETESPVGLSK

For assay [10], the target named is human Retinoid X Receptor beta (RXRb), RXRB (gene 6257) (UniProt P28702). As to the kind of experiment: ATG_RXRb_TRANS: Attagene TRANS-FACTORIAL HepG2 Assay for human Retinoid X Receptor beta (RXRb) (AID 2283013). Summed up: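 Multiplexed TRANS reporter assay in HepG2; 24 h dosing; reporter mRNA by RT-PCR/CE fluorescence; gain-of-signal relative to DMSO.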
human Retinoid X Receptor beta (RXRb), RXRB (gene 6257), sequence (P28702 whole entry, looked up, the tested form may be a part): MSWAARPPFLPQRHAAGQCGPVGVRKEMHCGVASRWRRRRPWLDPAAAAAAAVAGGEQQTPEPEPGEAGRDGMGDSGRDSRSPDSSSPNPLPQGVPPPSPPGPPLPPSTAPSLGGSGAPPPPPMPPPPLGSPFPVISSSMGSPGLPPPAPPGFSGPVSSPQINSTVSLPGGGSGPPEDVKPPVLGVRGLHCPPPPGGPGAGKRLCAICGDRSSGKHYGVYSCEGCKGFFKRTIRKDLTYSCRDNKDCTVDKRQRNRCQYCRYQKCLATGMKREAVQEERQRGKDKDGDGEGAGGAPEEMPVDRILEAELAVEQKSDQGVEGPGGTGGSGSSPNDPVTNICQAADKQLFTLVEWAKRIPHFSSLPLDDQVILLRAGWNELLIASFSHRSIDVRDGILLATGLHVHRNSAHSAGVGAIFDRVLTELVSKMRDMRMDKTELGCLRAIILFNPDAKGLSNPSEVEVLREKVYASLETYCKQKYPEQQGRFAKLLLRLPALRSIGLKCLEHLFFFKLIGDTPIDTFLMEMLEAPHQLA
The target of assay [11] is human Thyroid Receptor alpha (THRa1), THRA (gene 7067) (UniProt P10827). As to the kind of experiment: ATG_THRa1_TRANS: Attagene TRANS-FACTORIAL HepG2 Assay for human Thyroid Receptor alpha (THRa1) (AID 2283014). Summed up: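 First, HepG2 cells receive multiple GAL4-UAS reporter units and the chimeric receptor. They are then dosed for 24 h, after which RNA is reverse-transcribed, amplified, labelled, HpaI-cut and sized by capillary electrophoresis; gain relative to DMSO is scored.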
human Thyroid Receptor alpha (THRa1), THRA (gene 7067), sequence (P10827 whole entry, looked up, the tested form may be a part): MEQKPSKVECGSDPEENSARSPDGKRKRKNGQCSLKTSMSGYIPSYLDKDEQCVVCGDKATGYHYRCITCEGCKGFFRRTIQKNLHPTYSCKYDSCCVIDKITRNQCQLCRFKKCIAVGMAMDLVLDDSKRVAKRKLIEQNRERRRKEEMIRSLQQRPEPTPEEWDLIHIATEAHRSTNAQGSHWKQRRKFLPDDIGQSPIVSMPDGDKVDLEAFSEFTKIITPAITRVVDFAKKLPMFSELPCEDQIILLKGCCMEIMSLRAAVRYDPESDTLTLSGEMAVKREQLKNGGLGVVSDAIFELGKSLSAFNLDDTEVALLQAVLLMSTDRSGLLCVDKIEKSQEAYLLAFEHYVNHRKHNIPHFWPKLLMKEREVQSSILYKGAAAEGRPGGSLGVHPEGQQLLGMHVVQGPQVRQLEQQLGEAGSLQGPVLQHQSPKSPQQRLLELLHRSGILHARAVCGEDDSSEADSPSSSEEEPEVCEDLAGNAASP

Read-out in assay [12]: E-selectin (Homo sapiens) (UniProt P16581)
Kind of assay: BSK_3C_Eselectin: BioMAP Diversity Plus: 3C Assay for Eselectin Biomarker Activity (AID 2283015; active = hit-call score of the fitted dose curve at least 0.9, where 1 is the maximum; inactive = score below 0.9;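 as to outcome: cell surface E-selectin protein quantified by ELISA 24 h after dosing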). The note with it: primary human endothelial cells (HUVEC); actives raise or lower the signal. Summed up:
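Human vascular endothelium from umbilical vein is exposed to test chemicals for 24 h. E-selectin levels are read by ELISA and compared with DMSO controls.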

Read-out in assay [13]: Interleukin-1 alpha (IL1a), IL1A (gene 3552)
Kind of assay: BSK_BE3C_IL1a: BioMAP Diversity Plus: BE3C Assay for Interleukin-1 alpha (IL1a) Biomarker Activity (AID 2283016; active = hit-call score of the fitted dose curve at least 0.9, where 1 is the maximum; inactive = score below 0.9). As to conditions: primary human bronchial epithelial cells; actives raise or lower the signal. Summed up:
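Cultures of primary human bronchial epithelial cells receive test chemical. After 24 h, IL-1a is quantified by ELISA, while parallel wells are fixed in TCA and SRB-stained for total protein. Changes in either direction are fitted relative to DMSO.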

Read-out in assay [14]: Monocyte Chemoattractant Protein-1 (MCP1), CCL2 (gene 6347)
Kind of assay: BSK_3C_MCP1: BioMAP Diversity Plus: 3C Assay for Monocyte Chemoattractant Protein-1 (MCP1) Biomarker Activity (AID 2283017; active = hit-call score of the fitted dose curve at least 0.9, where 1 is the maximum; inactive = score below 0.9). As to conditions: primary human endothelial cells (HUVEC); actives raise or lower the signal. Summed up: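 Endothelial cells from human umbilical vein are dosed with chemical, cultured 24 h, then assayed for MCP-1 by ELISA; both increases and decreases are modelled against DMSO controls.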

Read-out in assay [15]: Monocyte Chemoattractant Protein-1 (MCP1), CCL2 (gene 6347)
Kind of assay: BSK_4H_MCP1: BioMAP Diversity Plus: 4H Assay for Monocyte Chemoattractant Protein-1 (MCP1) Biomarker Activity (AID 2283018; active = hit-call score of the fitted dose curve at least 0.9, where 1 is the maximum; inactive = score below 0.9). As to conditions: primary human endothelial cells (HUVEC); actives raise or lower the signal. Summed up:
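Readout: MCP-1 ELISA on compound-treated HUVEC, sampled 24 h post-dosing. Baseline and negative control DMSO; bidirectional fit. Overt toxicity checked alongside by sulforhodamine B protein staining at time of biomarker measurement.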

For assay [16], the target named is human Retinoic Acid Receptor beta (RARb), RARB (gene 5915) (UniProt P10826). Kind of assay: ATG_RARb_TRANS: Attagene TRANS-FACTORIAL HepG2 Assay for human Retinoic Acid Receptor beta (AID 2283004). Summed up: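 HepG2, transient MRTU transfection, NR–Gal4 chimera, 24 h treatment; RT-PCR plus CE fluorescence detection of reporter mRNA; gain of signal vs DMSO.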
human Retinoic Acid Receptor beta (RARb), RARB (gene 5915), sequence (P10826 whole entry, looked up, the tested form may be a part): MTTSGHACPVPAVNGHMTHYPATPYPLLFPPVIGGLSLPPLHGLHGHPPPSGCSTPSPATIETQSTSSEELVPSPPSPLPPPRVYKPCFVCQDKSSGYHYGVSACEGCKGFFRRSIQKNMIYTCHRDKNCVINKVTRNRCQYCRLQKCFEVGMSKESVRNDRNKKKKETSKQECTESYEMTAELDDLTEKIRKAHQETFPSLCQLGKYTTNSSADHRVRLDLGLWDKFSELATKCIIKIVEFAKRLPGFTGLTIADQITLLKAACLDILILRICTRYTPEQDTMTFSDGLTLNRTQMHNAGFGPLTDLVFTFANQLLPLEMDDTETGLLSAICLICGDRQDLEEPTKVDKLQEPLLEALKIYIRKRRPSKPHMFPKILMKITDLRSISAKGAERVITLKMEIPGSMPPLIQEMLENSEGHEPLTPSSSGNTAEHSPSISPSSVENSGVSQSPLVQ

Assay [17] deals with Retinoic acid receptor alpha (Homo sapiens) (UniProt P10276). Kind of assay: ATG_RARa_TRANS: Attagene TRANS-FACTORIAL HepG2 Assay for human Retinoic Acid Receptor alpha (RARa) (AID 2283005). Summed up: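 HepG2 transiently transfected with multiplex GAL4-UAS reporter units including a human RARa–GAL4 chimera; 24 h compound exposure. Reporter mRNA quantified by RT-PCR, 6-FAM labeling and capillary electrophoresis; gain of signal versus DMSO.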

For assay [18], the target named is human Retinoic Acid Receptor gamma (RARg), RARG (gene 5916) (UniProt P13631). As to the kind of experiment: ATG_RARg_TRANS: Attagene TRANS-FACTORIAL HepG2 Assay for human Retinoic Acid Receptor gamma (RARg) (AID 2283009). Summed up:
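HepG2, RARg-GAL4 TRANS system, 24 h exposure; reporter mRNA by RT-PCR + CE fluorescence; increase over DMSO.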

In assay [19] the target is Retinoic acid receptor RXR-alpha (Homo sapiens) (UniProt P19793). Kind of assay: ATG_RXRa_TRANS: Attagene TRANS-FACTORIAL HepG2 Assay for human Retinoid X Receptor alpha (RXRa) (AID 2283012). Summed up: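 Cells (HepG2) carried transiently transfected GAL4-responsive reporter units. Following a 24 h chemical incubation, reporter mRNA induction was read via RT-PCR fragment analysis; DMSO served as negative control and baseline.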

In assay [20] the target is human RAR-related Orphan Receptor beta (RORb), RORB (gene 6096) (UniProt Q92753). As to the kind of experiment: ATG_RORb_TRANS: Attagene TRANS-FACTORIAL HepG2 Assay for human RAR-related Orphan Receptor beta (RORb) (AID 2283010). Summed up: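 In this TRANS-format test, human HepG2 cells express chimeric NR-Gal4 fusion proteins driving GAL4-UAS reporters. After 24 h dosing, reporter transcripts are measured by fluorescent RT-PCR/capillary electrophoresis, with DMSO as negative control.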
human RAR-related Orphan Receptor beta (RORb), RORB (gene 6096), sequence (Q92753 whole entry, looked up, the tested form may be a part): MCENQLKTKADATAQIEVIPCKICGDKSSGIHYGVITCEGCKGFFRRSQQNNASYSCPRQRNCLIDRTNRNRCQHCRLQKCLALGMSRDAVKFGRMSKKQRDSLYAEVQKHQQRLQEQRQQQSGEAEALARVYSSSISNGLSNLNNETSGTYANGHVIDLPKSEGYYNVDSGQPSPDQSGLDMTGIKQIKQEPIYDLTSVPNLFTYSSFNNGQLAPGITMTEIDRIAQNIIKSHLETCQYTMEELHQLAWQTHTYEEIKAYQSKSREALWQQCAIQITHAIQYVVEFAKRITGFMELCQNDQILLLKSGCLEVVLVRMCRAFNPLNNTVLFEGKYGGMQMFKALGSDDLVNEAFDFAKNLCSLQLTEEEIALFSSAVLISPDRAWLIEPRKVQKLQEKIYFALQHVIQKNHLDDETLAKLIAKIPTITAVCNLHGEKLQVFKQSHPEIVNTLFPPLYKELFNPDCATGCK

Molecules are shown by their SMILES. Values joined by “and” are separate entries in the source; they are usually repeats but may differ in a detail not shown here. Equal entries are not always repeated. Inconclusive results are not listed. A structure can be active in one record and inactive in another. Active and inactive are the calls of the source. The calls were made as follows, unless noted: active = hit-call score of the fitted dose curve at least 0.9, where 1 is the maximum; inconclusive = response in the unintended direction; inactive = score below 0.9.

Nuclear receptor subfamily 1 group I member 2 (Homo sapiens), sequence (O75469 whole entry, looked up, the tested form may be a part): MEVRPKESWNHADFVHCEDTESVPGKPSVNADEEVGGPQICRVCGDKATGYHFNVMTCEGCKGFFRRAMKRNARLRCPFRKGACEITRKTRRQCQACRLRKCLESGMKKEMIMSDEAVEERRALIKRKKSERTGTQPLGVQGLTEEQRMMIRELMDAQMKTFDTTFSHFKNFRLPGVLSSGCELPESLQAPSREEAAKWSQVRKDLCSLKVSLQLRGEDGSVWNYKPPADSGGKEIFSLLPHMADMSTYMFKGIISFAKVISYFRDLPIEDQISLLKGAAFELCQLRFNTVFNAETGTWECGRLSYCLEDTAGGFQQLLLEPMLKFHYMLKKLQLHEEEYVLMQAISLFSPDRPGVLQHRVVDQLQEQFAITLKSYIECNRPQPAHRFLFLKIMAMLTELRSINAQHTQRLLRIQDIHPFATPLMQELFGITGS
Peroxisome proliferator-activated receptor gamma (Homo sapiens), sequence (P37231 whole entry, looked up, the tested form may be a part): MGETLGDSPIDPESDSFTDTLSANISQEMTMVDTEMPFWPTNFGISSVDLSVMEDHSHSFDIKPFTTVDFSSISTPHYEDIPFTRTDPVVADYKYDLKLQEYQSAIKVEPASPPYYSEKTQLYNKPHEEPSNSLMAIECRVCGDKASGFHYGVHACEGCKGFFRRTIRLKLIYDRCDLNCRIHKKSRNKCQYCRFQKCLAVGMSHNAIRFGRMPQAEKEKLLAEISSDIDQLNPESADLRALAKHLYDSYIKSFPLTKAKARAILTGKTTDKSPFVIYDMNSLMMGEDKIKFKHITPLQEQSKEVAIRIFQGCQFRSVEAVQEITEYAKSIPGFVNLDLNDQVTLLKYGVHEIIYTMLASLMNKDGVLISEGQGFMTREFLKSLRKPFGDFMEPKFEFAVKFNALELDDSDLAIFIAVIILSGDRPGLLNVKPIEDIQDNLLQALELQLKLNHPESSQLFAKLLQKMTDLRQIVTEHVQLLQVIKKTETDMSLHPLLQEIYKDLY
E-selectin (Homo sapiens), sequence (P16581 whole entry, looked up): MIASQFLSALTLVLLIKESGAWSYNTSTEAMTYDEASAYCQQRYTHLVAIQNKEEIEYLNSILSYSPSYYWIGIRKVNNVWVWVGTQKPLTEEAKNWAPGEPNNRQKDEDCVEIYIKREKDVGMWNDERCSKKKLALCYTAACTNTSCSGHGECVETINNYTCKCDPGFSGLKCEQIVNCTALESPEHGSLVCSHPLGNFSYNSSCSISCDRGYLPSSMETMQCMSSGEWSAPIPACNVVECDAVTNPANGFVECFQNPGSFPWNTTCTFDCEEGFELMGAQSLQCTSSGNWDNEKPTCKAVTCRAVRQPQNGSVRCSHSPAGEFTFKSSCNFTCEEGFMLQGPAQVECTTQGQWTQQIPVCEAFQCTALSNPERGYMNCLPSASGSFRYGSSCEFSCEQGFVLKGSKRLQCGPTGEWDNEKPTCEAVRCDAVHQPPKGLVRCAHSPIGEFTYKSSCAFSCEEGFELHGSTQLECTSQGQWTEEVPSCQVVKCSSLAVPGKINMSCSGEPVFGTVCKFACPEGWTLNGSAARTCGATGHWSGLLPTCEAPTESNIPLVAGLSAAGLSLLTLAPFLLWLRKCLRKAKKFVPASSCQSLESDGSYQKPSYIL
human Peroxisome Proliferator-activated Receptor delta (PPARd), PPARD (gene 5467), sequence (Q03181 whole entry, looked up, the tested form may be a part): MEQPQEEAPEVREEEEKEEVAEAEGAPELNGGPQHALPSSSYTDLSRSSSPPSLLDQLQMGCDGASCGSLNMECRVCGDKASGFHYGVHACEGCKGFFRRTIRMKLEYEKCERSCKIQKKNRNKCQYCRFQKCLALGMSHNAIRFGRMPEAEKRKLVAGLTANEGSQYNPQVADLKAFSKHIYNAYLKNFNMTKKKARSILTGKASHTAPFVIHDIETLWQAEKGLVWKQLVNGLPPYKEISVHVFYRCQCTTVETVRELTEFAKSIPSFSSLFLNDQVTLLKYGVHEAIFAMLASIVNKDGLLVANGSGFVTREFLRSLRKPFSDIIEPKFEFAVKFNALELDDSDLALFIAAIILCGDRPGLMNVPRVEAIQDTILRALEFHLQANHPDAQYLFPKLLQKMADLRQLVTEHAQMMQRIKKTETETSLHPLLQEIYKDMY

As usually defined, the AC50 is the concentration at which the activity in the assay is half-maximal. On to `CCNc1nc(Cl)nc(NC(C)C)n1`, for which the result in assay [1], in [2], in assay [3], in assay [4], in [5] and in assay [6] was inactive. Also, the compound was called inactive in assay [7], in assay [8], in [9], in [10], in assay [11] and in assay [12]. Also, the result in [13], in assay [14] and in assay [15] was inactive. Besides, the AC50 in assay [8] is 24.7 µM (active) and 26.1 µM (active) and 28.1 µM (active).
For `Fc1ccc(Oc2ccnc3cc(Cl)cc(Cl)c23)cc1`, the AC50 in [1] was 31.4 µM (active); in assay [2] it was 28.8 µM (active); in assay [5] it was 29.9 µM (active); in assay [6], 24.4 µM (active); in assay [12] it was 32.3 µM (active); in assay [13] it was 30.7 µM (active). Further, the concentration at half-maximal activity (AC50) is 30.4 µM (active) in [14] and 22.1 µM (active) in assay [15]. Besides, the result in [3], in [4], in assay [16], in [17], in assay [7] and in assay [8] was inactive. Moreover, the compound was called inactive in assay [18], in assay [19], in assay [10] and in assay [11].
`COc1ccc(C(c2ccc(OC)cc2)C(Cl)(Cl)Cl)cc1`: the AC50 in assay [1] is 31.3 µM (active); in assay [6] it was 14.3 µM (active); in assay [8], 1.11 µM (active) and 3.62 µM (active) and 1.47 µM (active); in assay [12] it was 25.6 µM (active); in [14], 26.4 µM (active); in [15], 13.3 µM (active). Besides, the result in [2], in assay [3], in [4], in assay [5], in assay [16] and in assay [17] was inactive. For the same compound, the outcome in [7], in assay [8], in assay [20], in assay [9], in assay [10] and in assay [11] was inactive. For the same compound, in assay [13], the outcome was inactive.
`CC1=C(C(=O)Nc2ccccc2)SCCO1`: the outcome in assay [1], in [2], in [3], in [4], in assay [5] and in assay [16] was inactive. The result in [6], in [7], in [8], in assay [18], in [20] and in assay [10] was inactive. For the same compound, the compound was classed as inactive in assay [11], in [12], in assay [13], in assay [14] and in [15].
On to `COc1cnc(OC)n2nc(NS(=O)(=O)c3c(OCC(F)F)cccc3C(F)(F)F)nc12`, for which the result in assay [1], in assay [2], in assay [5], in [6], in assay [7] and in assay [8] was inactive. In addition, the result in assay [20], in [9], in assay [10], in [11], in assay [12] and in assay [13] was inactive. Also, the outcome in assay [14] and in assay [15] was inactive. For the same compound, the figures for the half-maximal activity concentration (AC50) in assay [2] and in assay [8] were 0.016 µM (active) and 11.8 µM (active), respectively.
As for `O=C(Nc1ccccc1)Nc1ccnc(Cl)c1`, the result in assay [1], in [2], in assay [3], in assay [4], in [5] and in assay [16] was inactive. Moreover, the outcome in assay [6], in [8], in [9], in assay [10], in [11] and in assay [12] was inactive. Besides, in assay [13], the outcome was inactive. For the same compound, the AC50 is 50 µM (active) in assay [7], 9.83 µM (active) in [14] and 20 µM (active) in [15].
